An excerpt weighted towards active compounds, which were near 2.7% of everything screened.
TRPM1 prom inh – MITF TRPM1 promoter inhibition in SK-MEL-5 cells; SK-MEL-5 TRPM1 promoter luciferase, 24 h; inhibition, % at 12.5 µM; 330,000 compounds, 0.83% hits; AID 488899;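 active = mean inhibition across replicates of 60% or more, whatever share of single replicates reaches that level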
Shn3 inh set2 – inhibitors of Schnurri-3 3'UTR reporter in osteoblasts. Clone20 osteoblast Shn3 3'UTR firefly luciferase, 24 h. inhibition, % at 12.5 µM. 360,000 compounds, 0.52% hits;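 active = mean inhibition of at least 75% with every replicate also reaching 75%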;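 note: 0% = median of neutral control wells and 100% = pilot-screen positive control compound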
HIF-2a inh – HIF-2a inhibition | 786-0 RCC cells HIF-2a reporter, luciferase luminescence, overnight | inhibition, % at 18.8 µM | 360,000 compounds, 0.72% hits | AID 624352;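 active = inhibition of the luminescence signal of 40% or more relative to plate controls, in a single-dose primary screen at 18.75 µM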
CF NFkB block – inhibitors of cystic fibrosis induced NF-kB; KKLEB NF-kB-GFP reporter, PAF-induced, GFP fluorescence overnight; inhibition, % at 5 µM; 360,000 compounds, 0.86% hits; AID 588850;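 active = at least 50% inhibition at 5 µM, scaled per plate between neutral and stimulator controls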;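 note: PAF is a Pseudomonas aeruginosa culture filtrate used as stimulus; plate controls were PAF-stimulated DMSO wells for no effect and unstimulated DMSO wells for full effect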
Peg3 prom inh – Peg3 promoter activity inhibition | inhibition, % at 20 µM | AID 588405 | HeLa PEG-Prom luciferase reporter, luminescence, overnight | 360,000 compounds, 1.7% hits;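 active = inhibition of at least 50% at 20 µM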
KKLEB tox – counter-screen for CF NF-kB inhibitors: cytotoxicity | activity change (cytotoxicity), % at 5 µM | AID 602141 | KKLEB CF airway cells viability, ATPlite luminescence, overnight; active compounds read low; cells stimulated with P. aeruginosa culture filtrate | 360,000 compounds, 0.36% hits;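 active = corrected activity change at or below -50% at 5 µM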
CF NFkB inh conf – confirmation of cystic fibrosis induced NF-kB inhibitors; AID 602472; KKLEB CF airway cells, PAF-induced NF-kB-GFP fluorescence, overnight; shares compounds with CF NFkB block; 1,300 compounds, 64% hits; inhibition, % at 5 µM; in the data active = inhibition above about 40%;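 note: stimulus PAF is a Pseudomonas aeruginosa filtrate and not platelet activating factor; plate controls were DMSO wells with stimulus for no effect and unstimulated DMSO wells for full effect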
The depositor's hits bear a star; nt = no result shown; ! = a repeat was not active.

SMILES	TRPM1 prom inh	Shn3 inh set2	HIF-2a inh	CF NFkB block	Peg3 prom inh	KKLEB tox	CF NFkB inh conf
COc1ccc(OC)c(-c2cc(C(=O)N/N=C/c3ccc(F)cc3)c3ccccc3n2)c1	nt	-10	20	2	18	10	nt
COc1ccc(C=C(C(=O)c2ccccc2)C(=O)c2ccccc2)cc1	nt	-39	-105	11	-319	-8	nt
CCCCN(C(=O)c1ccc(N2CCCC2=O)cc1)c1c(N)n(Cc2ccccc2)c(=O)[nH]c1=O	4	-11	18	58*	-23	8	36
Cc1nc2sccn2c(=O)c1S(=O)(=O)N1CCN(c2ccccc2F)CC1	nt	10	-6	-3	-11	14	nt
COC1=Nc2ccccc2N2CCN=C12	nt	3	-2	0	-5	-4	nt
COc1cccc(-c2sc3ccccc3c2-c2ccc(OCCN3CCCC3)cc2)c1	-2	48	-5	54*	100*	-28	31
CC(=O)Nc1cccc(NC(=O)CSc2ncc(C(=O)Nc3ccc(F)cc3)c(=O)n2C)c1	47	19	-14	8	-19	-6	nt
CCOc1cc(/C=N\NC(=O)c2ccc(NC(=O)CC)cc2)ccc1OC(=O)c1ccccc1	51	95*	-1	51*	71*	-34	9
CCCCC(=O)/C=C/n1c(=S)oc2ccccc21	12	-47	-43	90*	101*	-36	-143
O=C1C=C(NCc2ccc(Cl)c(Cl)c2)CC1	-2	12	18	-3	-3	-1	nt
CCCC1/C(=N/O)CC(c2ccccc2)NC1c1ccccc1 (stereo unspecified)	3	32	21	75*	60*	-3	60*
CN(Cc1cc(Cl)cc(Cl)c1O)Cc1c(O)ccc2ccccc12	6	-12	12	59*	18	-17	8
COCC(=O)N[C@H]1CC[C@@H](CC(=O)NCc2ccccc2OC)O[C@@H]1CO	nt	nt	0	nt	nt	nt	nt
N#CSCC(=O)c1cccc2ccccc12	18	-4	20	55*	32	-35	54*
COCCN(C(=O)COC(=O)c1ccc2c(c1)OCO2)c1c(N)n(Cc2ccccc2)c(=O)[nH]c1=O	nt	2	10	-23	12	7	nt
COCCN(C(=O)Cc1cccs1)C(C(=O)NCc1ccc(OC)cc1)c1ccc(OC)cc1 (stereo unspecified)	9	16	10	-13	10	9	nt
O=S(=O)(Nc1ccc(Cl)cc1NS(=O)(=O)c1ccccc1)c1ccccc1	6	1	17	55*	47	22	51*
COc1cc(N=CC2=C(O)c3ccccc3C2=O)cc(OC)c1	-60	-123	-166	22	-175	1	nt
CCCCCCOC(=O)c1ccc(N)cc1	-46	-98	-298	-1	-317	8	nt
CC1(C(=O)NCCC#N)CCN1C(=O)C1(c2ccccc2)CCCC1 (stereo unspecified)	nt	1	14	-19	4	-11	nt
CCOC(=O)c1cc(C#N)c(SC)nc1C	-6	-19	12	-3	10	-1	nt
Nc1nnc(-c2cc3ccccc3oc2=O)s1	-25	-23	-188	-22	-199	7	nt
Cc1nc(N)c(C#N)c(-c2cccnc2)c1-c1ccccc1	1	23	29	63*	9	-5	68*
CC1(C(=O)Nc2cccc(C#N)c2)CCN1C(=O)Cc1ccc(-c2ccccc2)cc1 (stereo unspecified)	nt	81	18	25	29	-4	nt
COC(=O)C(C(=O)OC)C(CC(=O)c1ccc(C)cc1)c1cc(OC)c(OC)c(OC)c1 (stereo unspecified)	6	4	16	-1	21	0	nt
SMILES	TRPM1 prom inh	Shn3 inh set2	HIF-2a inh	CF NFkB block	Peg3 prom inh	KKLEB tox	CF NFkB inh conf
Fc1cccc2sc(Nc3nnc(-c4ccccc4)o3)nc12	-10	-18	-172	-2	-184	4	nt
COc1ccc(C(=O)CC(=O)c2ccc(C(C)(C)C)cc2)cc1	-13	24	-26	2	-38	-16	nt
S=c1sc2c(Cl)ncnc2n1-c1ccccc1	70*	-7	84*	78*	112*	-28	25
C[C@@H]1CN([C@H](C)CO)C(=O)c2cc(NC(=O)Nc3ccc(C(F)(F)F)cc3)ccc2O[C@H]1CN(C)S(=O)(=O)c1ccccc1	10	8	22	57*	12	14	57*
Oc1ccccc1C1CC(c2cccs2)=NC(c2ccc(Cl)cc2)N1 (stereo unspecified)	-2	16	-47	65*	18	-40	10
O=C(CCN1C(=O)/C(=C/c2ccccc2)SC1=S)Nc1ccccn1	-4	-4	8	-2	20	12	nt
CC(C)C[C@@H](CN1CCCC1CN1C(=S)NC[C@@H]1Cc1ccc(O)cc1)N1C[C@H](Cc2ccc(O)cc2)N(CC2CCCCCC2)C1=S (stereo partly specified)	2	83	-35	52*	91*	0	61*
Brc1ccc2nc(C3CCCCC3)c(Cc3ccsc3)n2c1	nt	-7	-17	2	15	9	nt
CCn1c(=O)c2c(cnn2C)c2ccccc21	-11	27	17	72*	4	-15	78*
C=CCOc1c(OC)cc(/C=N/Nc2cccc(C(=O)O)c2)c(Br)c1Br	-53	-30	-199	62*	-141	-36	67*
COc1cc(OC)c2ccc(=O)oc2c1C(CCN1CCCC1)c1ccc(N(C)C)cc1 (stereo unspecified)	3	-20	2	1	-49	-6	nt
COc1cc2cncc(Cc3ccc(Cl)cc3)c2cc1OC	-27	45	9	72*	6	-14	87*
CC(C)c1cc(C(C)C)c(S(=O)(=O)NC(c2ccccn2)C23CC2C3)c(C(C)C)c1 (stereo unspecified)	nt	nt	9	nt	nt	nt	nt
O=C(/C=C/c1cccc([N+](=O)[O-])c1)n1cnc2ccccc21	67*	92*	28	82*	100*	-3	67*
O=C(Nc1ccc(S(=O)(=O)NC2=NCCCCC2)cc1)c1ccc(Cl)c([N+](=O)[O-])c1	18	8	1	0	-3	-3	nt
COc1cc(O)c(CC=C(C)C)c(O)c1C(=O)CCc1ccc(O)cc1	-11	-3	-303	52*	13	-4	44*
